The values that follow come from PubChem BioAssay (NCI).

Some test systems named below: T-47D breast; BT-549 breast; MDA-MB-435 melanoma; SW-620 colon; MCF7 breast; HCT-116 colon; HCC-2998 colon; KM12 colon.
Holding throughout (assay): NCI-60 one-dose screen, 48 h (100 = growth as untreated, 0 = no growth, -100 = all killed)
Settings in all cases: 10 µM unless noted

The panel holds about 83,000 compounds, 20% with a hit somewhere; the sample as a whole holds those more often.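 Growth was measured after 48 h exposure to one concentration of compound in 96-well plates. Values under 10 count as active.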 Unmarked numbers belong to inactive results. Activity calls are given as the source filed them.

Consider `O=C(Nc1ccc2ncnc(Nc3ccc(F)c(Cl)c3)c2c1)c1cccs1`, for which the growth in the experiment with T-47D breast was 28.8%; in the experiment on BT-549 breast it was 68.3%; with MDA-MB-435 melanoma it was 70.2%; with SW-620 colon it was 93.2%; in the experiment with MCF7 breast it was 56.1%; in the experiment with HCT-116 colon, 54.7%. For the same compound, in the experiment on HCC-2998 colon, the growth was 99.2%.
Turning to `Nc1ncnc2c1N=C(c1ccc(F)cc1)CC(c1sc(Cl)nc1Cl)N2` (stereo not drawn), the growth with T-47D breast is 88.3%; in the experiment with BT-549 breast, 78%; in the experiment with MDA-MB-435 melanoma, 102%; with SW-620 colon, 101%; with MCF7 breast it was 86.6%; in the experiment with HCT-116 colon, 91.1%. For the same compound, in the experiment on HCC-2998 colon, the growth is 101%.
On to `Clc1ccc(Nc2ncnc3c2sc2ncccc23)cc1`, for which the growth in the experiment with T-47D breast was 33.5%; in the experiment on BT-549 breast it was 49.1%; with MDA-MB-435 melanoma, 36.2%; in the experiment on SW-620 colon, 46.6%; in the experiment with MCF7 breast it was 19.5%; in the experiment with HCT-116 colon, 28%. The growth in the experiment with HCC-2998 colon was 61.9%.
Regarding `Clc1ccccc1Nc1nnc(-c2ccncc2)s1`, the growth is 89.5% in the experiment with T-47D breast; 90.4% with BT-549 breast; 93.6% in the experiment with MDA-MB-435 melanoma; 91.6% with SW-620 colon; 96% in the experiment on MCF7 breast; 102% with HCT-116 colon. Besides, the growth with HCC-2998 colon is 106%.
As for `CNC(=O)c1ccccc1Sc1ccc2c(/C=C/c3ccccn3)n[nH]c2c1`, the growth with T-47D breast is -12.4% (active); in the experiment on BT-549 breast it was 16.2%; in the experiment on MDA-MB-435 melanoma it was 39%; in the experiment on SW-620 colon it was 17.8%; in the experiment with MCF7 breast, 35.2%; in the experiment on HCT-116 colon, 29.9%. Also, the growth with HCC-2998 colon is 68.9%.
`COc1cc2nccc(Oc3ccc(NC(=O)C4(C(=O)Nc5ccc(F)cc5)CC4)cc3)c2cc1O`: the growth was 55.3% with T-47D breast; 79.9% with BT-549 breast; 52.6% in the experiment on MDA-MB-435 melanoma; 34.4% in the experiment on SW-620 colon; 51.2% with MCF7 breast; 52% in the experiment with HCT-116 colon. In addition, the growth in the experiment on HCC-2998 colon is 79.3%.
With `Cc1cc(C)c2c(n1)sc1c(Nc3ccc(Cl)cc3Cl)ncnc12`, the growth was 36.8% with T-47D breast; 44% in the experiment with BT-549 breast; 36% in the experiment on MDA-MB-435 melanoma; 44.6% in the experiment on SW-620 colon; 19.8% with MCF7 breast; 24.9% with HCT-116 colon. Also, the growth with HCC-2998 colon is 58.6%.
As for `COc1cc2c(cc1OCCCOc1cc3c(cc1OC)C(=O)N1CCC[C@H]1C=N3)C=CC(C)(C)O2`, the growth in the experiment on T-47D breast was 62.6%; in the experiment with BT-549 breast it was -0.137% (active); in the experiment on MDA-MB-435 melanoma it was 101%; in the experiment on SW-620 colon it was 18.1%; in the experiment on MCF7 breast it was 39.3%; with HCT-116 colon, 61%. In the experiment with HCC-2998 colon, the growth was 100%.
In the case of `Fc1ccc(-c2ccnc3nc(-c4ccncc4)nn23)cc1`, the growth in the experiment on T-47D breast is 90.1%; in the experiment with BT-549 breast it was 93.8%; in the experiment with MDA-MB-435 melanoma it was 107%; in the experiment with SW-620 colon, 30.3%; in the experiment with MCF7 breast it was 86.1%; in the experiment with HCT-116 colon, 95.1%.
In the case of `CC1C2CCC(C2)C1COCCOCCO` (stereo not drawn), the growth in the experiment on T-47D breast is 98.7%; in the experiment with BT-549 breast, 104%; with MDA-MB-435 melanoma, 110%; with SW-620 colon, 101%; with MCF7 breast, 105%; in the experiment on HCT-116 colon, 108%. The growth in the experiment on HCC-2998 colon is 105%.
As to `CCCCCCCCNC(C)C(O)c1ccc(SC(C)C)cc1` (stereo not drawn), the growth was 49.6% in the experiment with T-47D breast; 59.9% in the experiment with BT-549 breast; -40.8% (active) with MDA-MB-435 melanoma; -63.6% (active) with SW-620 colon; 54% in the experiment on MCF7 breast; -96.9% (active) in the experiment on HCT-116 colon. For the same compound, the growth with HCC-2998 colon is -80.4% (active).
In the case of `CC(C)NC(=O)OCC#CCOC(=O)NC(C)C`, the growth with T-47D breast was 99.2%; with BT-549 breast, 95.7%; in the experiment on MDA-MB-435 melanoma it was 110%; with SW-620 colon it was 109%; in the experiment with MCF7 breast, 94.4%; in the experiment with HCT-116 colon, 95.4%. The growth in the experiment with HCC-2998 colon is 103%; with KM12 colon it was 106%.
On to `CC(=O)c1cccc(Nc2ncnc3ccc(NC(=O)c4ccco4)cc23)c1`, for which the growth in the experiment with T-47D breast was 77.1%; in the experiment with BT-549 breast, 96.5%; in the experiment with MDA-MB-435 melanoma it was 83%; in the experiment on SW-620 colon, 115%; in the experiment with MCF7 breast it was 80.9%; in the experiment with HCT-116 colon it was 91%. Moreover, the growth in the experiment on HCC-2998 colon is 111%.
With `Cc1nc2n[nH]c(N)c2nc1C`, the growth was 101% in the experiment with T-47D breast; 118% with BT-549 breast; 107% in the experiment with MDA-MB-435 melanoma; 108% in the experiment with SW-620 colon; 94.8% with MCF7 breast; 109% in the experiment with HCT-116 colon. In the experiment with HCC-2998 colon, the growth was 103%.
As to `CC[C@H](Nc1nc(N)nc(C2CC2)c1C#N)c1nc2cccc(NCc3ccc(C(=O)NO)cc3)c2c(=O)n1-c1ccccc1`, the growth in the experiment on T-47D breast was -5.53% (active); in the experiment on BT-549 breast it was 33.3%; in the experiment on MDA-MB-435 melanoma, 7.07% (active); in the experiment with SW-620 colon, 11.6%; in the experiment with MCF7 breast, 4.25% (active); with HCT-116 colon, -59.8% (active). For the same compound, the growth in the experiment on HCC-2998 colon was 0.531% (active).
As for `O=C(Nc1ccccc1Cl)Oc1ccc2ccccc2c1`, the growth was 88.5% with T-47D breast; 133% in the experiment with BT-549 breast; 105% in the experiment on MDA-MB-435 melanoma; 103% in the experiment with SW-620 colon; 84.4% in the experiment with MCF7 breast; 95.3% with HCT-116 colon. Moreover, the results for the growth in the experiment with HCC-2998 colon and in the experiment on KM12 colon were 95.1% and 95.9%, respectively.
On to `C/C(=C\C(=N\N=C(N)N)c1ccc(Cl)cc1)c1ccc(Cl)cc1`, for which the growth is -79.6% (active) with T-47D breast; -84.1% (active) with BT-549 breast; -62.9% (active) with MDA-MB-435 melanoma; -72.7% (active) in the experiment on SW-620 colon; -78.4% (active) with MCF7 breast; -85.9% (active) in the experiment on HCT-116 colon. In addition, the growth with HCC-2998 colon is -87.3% (active); in the experiment on KM12 colon, -88.2% (active).
With `CCCCCCCCCCCCCCCC1=NCC[N+]1(CCO)CCO`, the growth is 78.8% in the experiment with T-47D breast; 79.6% with BT-549 breast; 30.7% with MDA-MB-435 melanoma; 57.6% with SW-620 colon; 50.5% with MCF7 breast; 12.1% with HCT-116 colon. Further, in the experiment on HCC-2998 colon, the growth was 82.5%.
